Many of the other results were omitted from the sample, so hits are more common in it than they were.
NOMO-1 viab: NOMO-1 AML cell viability reduction, primary screen, STK33 inhibitor project, CellTiter-Glo luminescence | NOMO-1 AML viability, 72 h | inhibition, % (test concentration not listed) | 37,000 tested, 7.5% active; in the data active = inhibition above about 80%
ROS inducer: ROS inducers in U2OS cancer cells, primary screen, cell-based, H2DCF-DA fluorescence. U2OS ROS induction. ROS induction (% of piperlongumine), % at 10 µM. 46,000 tested, 2% active; in the data active = ROS induction above about 79%, passing the limit was not always enough;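 also: 0% = DMSO vehicle median and 100% = reference compound median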
Active calls of the source: *; ? = inconclusive; . = no result shown.

SMILES	NOMO-1 viab	ROS inducer
O=S(=O)(NCC1CCN(Cc2ccc(OCCO)cc2)CC1)c1cc(Cl)ccc1Cl	.	14
COc1ccc(S(=O)(=O)N(C)C[C@@H]2Oc3ccc(NC(=O)Nc4ccccc4)cc3CC(=O)N([C@@H](C)CO)C[C@@H]2C)cc1	21	112*
C[C@@H]1CN([C@@H](C)CO)C(=O)c2cc(NC(=O)Nc3ccc(F)cc3)ccc2O[C@@H]1CN(C)C(=O)Nc1ccc2c(c1)OCO2	-4	1
CCOC(=O)c1sc2sc(C(=O)OCC)c(-c3ccc(Cl)cc3)c2c1N	68	93*
C[C@@H]1CN([C@H](C)CO)C(=O)c2cc(NS(=O)(=O)c3ccccc3)ccc2O[C@H]1CN(C)Cc1ccc(C(=O)Nc2ccccc2N)cc1	48	3
C/C=C(/C)C(=O)O[C@@H](C)[C@@](C)(O)C(=O)O[C@H](C)[C@@H](OC(=O)/C(C)=C\C)c1cc(OC)c2c(c1)OCO2	119*	6
CCOC(=O)c1c(CS(=O)c2ccc(Cl)cc2)oc2c(F)c(F)c(F)c(F)c12 (stereo not drawn)	.	-3
C[C@H]1CN([C@@H](C)CO)C(=O)c2cc(NC(=O)Nc3cccc4ccccc34)ccc2O[C@H]1CN(C)Cc1ccc(-c2ccccc2)cc1	58	8
C[C@@H]1CN([C@H](C)CO)C(=O)c2cc(NC(=O)c3ccncc3)ccc2O[C@H]1CN(C)Cc1ccc(-c2ccccc2)cc1	93*	21
COc1ccc(S(=O)(=O)Nc2ccc3c(c2)CC(=O)N([C@@H](C)CO)C[C@H](C)[C@@H](CN(C)Cc2ccc(Oc4ccccc4)cc2)O3)cc1	64	20
NC(=S)NN1C2CSC1CS2	27	65
O=C1c2ccccc2C(=O)N1CN1CCCCC1	.	-12
C[C@@H]1CN([C@@H](C)CO)C(=O)c2cc(NC(=O)CCN3CCOCC3)ccc2O[C@H]1CN(C)Cc1ccc(C(=O)Nc2ccccc2N)cc1	.	-4
C[C@@H]1CN([C@H](C)CO)C(=O)Cc2cc(NS(=O)(=O)c3ccc(F)cc3)ccc2O[C@H]1CN(C)Cc1ccc(C(=O)Nc2ccccc2N)cc1	?	-8
COC(=O)COc1cccc(NC(=O)c2ccccc2)c1	122*	1
Cc1ccc(S/C(=C/N(C)C)C(=O)c2ccc(C)cc2)cc1	.	-6
COc1ccc2c3c([nH]c2c1)[C@@H]1C[C@@H]2C(OC(C)=O)=COC(C)C2CN1CC3 (stereo partly drawn)	.	50
C[C@H]1CN([C@@H](C)CO)C(=O)c2cccc(NC(=O)c3ccc(-c4nccs4)cc3)c2O[C@@H]1CN(C)Cc1ccc(C(F)(F)F)cc1	?	56
C[C@@H]1CN([C@@H](C)CO)C(=O)c2cccc(NC(=O)CCCCCC(=O)Nc3ccccc3N)c2O[C@@H]1CN(C)Cc1ccccc1	88*	3
C[C@@H]1CN([C@H](C)CO)C(=O)c2cc(NC(=O)Nc3ccccc3)ccc2O[C@@H]1CN(C)S(=O)(=O)c1ccc(Cl)cc1	8	4
C[C@H](CO)N1C[C@H](C)[C@@H](CN(C)C(=O)Nc2ccc(F)cc2)Oc2ccc(NS(=O)(=O)c3cn(C)cn3)cc2C1=O	-4	-11
COc1ccc(Cl)cc1NC(=O)CSc1n[nH]c(-c2ccccc2)n1	9	.
Cc1noc(C)c1S(=O)(=O)Nc1ccc2c(c1)C(=O)N([C@H](C)CO)C[C@H](C)[C@@H](CN(C)Cc1ccc3c(c1)OCO3)O2	8	4
C[C@@H]1CCCCO[C@@H](CN(C)Cc2ccc(C(F)(F)F)cc2)[C@@H](C)CN([C@H](C)CO)C(=O)c2cc(NC(=O)Nc3ccc(C(F)(F)F)cc3)ccc2O1	107*	10
COc1cccc(Cc2nnc(-c3ccc(-c4cccs4)s3)o2)c1	9	30
SMILES	NOMO-1 viab	ROS inducer
Cc1ccc(Oc2ccc(C)c(C)c2)cc1C	48	6
COc1ccc([N+](=O)[O-])cc1N(CC(=O)Nc1ccccc1Cl)S(C)(=O)=O	-19	-11
Cc1ccc(CSCC(=O)NCCc2ccc(Cl)cc2)cc1	.	-13
Cc1cc(OCC(=O)Nc2cccnc2)c(C)cc1Br	-11	.
COc1ccc(NC(=O)Nc2ccc3c(c2)CC(=O)N([C@@H](C)CO)C[C@H](C)[C@@H](CN(C)S(=O)(=O)c2ccc(C)cc2)O3)cc1	24	-13
COc1ccc(NC(=O)N(C)C[C@H]2Oc3ccc(NC(=O)Nc4ccc(C(F)(F)F)cc4)cc3CC(=O)N([C@@H](C)CO)C[C@H]2C)cc1	124*	0
O=C1O[C@H](c2ccccc2)[C@H](c2ccccc2)N2[C@H]1[C@@H](C(=O)N1CCCCCCC1)[C@]1(C(=O)Nc3ccccc31)[C@H]2c1ccc(O)cc1	.	24
